{"source": "PubChem BioAssay (EPA / NIEHS)", "key": {"[1]": {"molecular_target": "human Neurokinin, NK2 Receptor, TACR2 (gene 6865) (UniProt P21452)", "sequence (P21452 whole entry, looked up)": "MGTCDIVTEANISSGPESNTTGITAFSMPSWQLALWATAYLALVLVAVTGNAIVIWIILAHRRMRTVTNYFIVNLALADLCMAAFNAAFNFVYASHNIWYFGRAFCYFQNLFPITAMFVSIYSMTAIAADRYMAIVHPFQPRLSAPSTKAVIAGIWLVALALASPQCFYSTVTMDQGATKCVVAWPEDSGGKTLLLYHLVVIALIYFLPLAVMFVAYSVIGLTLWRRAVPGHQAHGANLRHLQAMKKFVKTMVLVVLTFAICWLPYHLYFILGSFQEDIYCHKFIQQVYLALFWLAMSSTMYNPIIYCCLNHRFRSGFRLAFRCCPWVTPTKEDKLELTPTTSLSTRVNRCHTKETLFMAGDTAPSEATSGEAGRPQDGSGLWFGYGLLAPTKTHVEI", "test": "NVS_GPCR_hNK2: NovaScreen (NVS) G Protein-Coupled Receptor Assay for human Neurokinin, NK2 Receptor (AID 2283278)", "how_it_was_run": "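Cell-free radioligand binding using receptor protein extracted from CHO cells; readings taken 4 hours after chemical dosing by filter-based scintillation counting. Primary screen ran single concentration (25 uM) in duplicate; actives followed up in concentration series, loss-of-signal versus DMSO baseline.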"}, "[2]": {"molecular_target": "rat Adrenergic Receptor, Alpha 2 (Adra2), Non-selective Binding, Adra2a (gene 25083) (UniProt P22909)", "sequence (P22909 whole entry, looked up)": "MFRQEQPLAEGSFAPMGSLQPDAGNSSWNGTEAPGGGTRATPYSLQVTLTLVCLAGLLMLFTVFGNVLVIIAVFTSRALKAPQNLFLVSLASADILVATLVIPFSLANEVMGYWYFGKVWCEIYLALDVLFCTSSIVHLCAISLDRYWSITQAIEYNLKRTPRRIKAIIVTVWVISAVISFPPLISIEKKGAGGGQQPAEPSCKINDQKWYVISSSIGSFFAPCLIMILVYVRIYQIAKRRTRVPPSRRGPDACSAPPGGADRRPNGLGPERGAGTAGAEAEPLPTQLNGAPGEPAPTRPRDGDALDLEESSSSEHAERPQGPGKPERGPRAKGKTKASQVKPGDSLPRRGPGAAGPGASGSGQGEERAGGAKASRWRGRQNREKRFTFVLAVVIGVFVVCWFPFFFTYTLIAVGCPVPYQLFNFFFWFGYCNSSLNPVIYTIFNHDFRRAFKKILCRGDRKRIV", "test": "NVS_GPCR_rAdra2_NonSelective: NovaScreen (NVS) G Protein-Coupled Receptor Assay for rat Adrenergic Receptor, Alpha 2 (Adra2), Non-selective Binding (AID 2283299)", "how_it_was_run": "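Filter-based scintillation counting of radioligand binding to rat cortical membrane receptors, measured 1.25 hours post-dosing; loss of signal versus DMSO indicates displacement. Initial single-concentration duplicate at 25 uM, then concentration series.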"}, "[3]": {"molecular_target": "D(1A) dopamine receptor (Homo sapiens) (UniProt P21728)", "sequence (P21728 whole entry, looked up)": "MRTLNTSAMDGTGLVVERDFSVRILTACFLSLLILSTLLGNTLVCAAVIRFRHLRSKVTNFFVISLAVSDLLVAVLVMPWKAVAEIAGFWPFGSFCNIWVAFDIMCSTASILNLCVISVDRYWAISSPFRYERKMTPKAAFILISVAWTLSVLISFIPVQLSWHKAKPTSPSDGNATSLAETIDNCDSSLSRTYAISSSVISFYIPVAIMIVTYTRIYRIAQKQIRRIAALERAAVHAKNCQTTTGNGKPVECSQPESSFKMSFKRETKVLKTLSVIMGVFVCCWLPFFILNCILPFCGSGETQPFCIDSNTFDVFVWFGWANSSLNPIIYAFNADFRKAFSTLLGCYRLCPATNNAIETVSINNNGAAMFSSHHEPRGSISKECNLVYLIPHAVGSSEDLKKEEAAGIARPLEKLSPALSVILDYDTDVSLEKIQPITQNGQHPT", "test": "NVS_GPCR_hDRD1: NovaScreen (NVS) G Protein-Coupled Receptor Assay for human Dopamine Receptor D1 (DRD1) (AID 2283269)", "how_it_was_run": "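Cell-free competition with radioligand, filter-trapped and scintillation-counted 1 h post-dose, using HEK293-derived human D1 preparation. Duplicate single-point testing at 25 uM first, then concentration series for actives; DMSO served as baseline, loss-of-signal scored.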"}, "[4]": {"molecular_target": "human Thromboxane A2 Receptor (TXA2), TBXA2R (gene 6915) (UniProt P21731)", "sequence (P21731 whole entry, looked up)": "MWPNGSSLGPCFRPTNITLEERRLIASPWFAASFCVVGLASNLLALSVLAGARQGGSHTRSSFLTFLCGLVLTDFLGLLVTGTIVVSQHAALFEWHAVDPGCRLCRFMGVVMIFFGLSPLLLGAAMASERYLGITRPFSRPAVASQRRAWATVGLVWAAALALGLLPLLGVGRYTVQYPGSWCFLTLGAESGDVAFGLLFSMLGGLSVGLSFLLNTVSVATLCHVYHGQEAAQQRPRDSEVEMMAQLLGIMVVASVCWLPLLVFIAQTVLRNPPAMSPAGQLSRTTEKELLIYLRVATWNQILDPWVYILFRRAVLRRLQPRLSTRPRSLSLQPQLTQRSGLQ", "test": "NVS_GPCR_hTXA2: NovaScreen (NVS) G Protein-Coupled Receptor Assay for human Thromboxane A2 Receptor (TXA2) (AID 2283282)", "how_it_was_run": "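Screening ran at 25 uM in duplicate, with concentration series for confirmed actives. Each test measures radioligand binding to human platelet protein after 1 h, cell-free, using filter-based scintillation detection of signal loss relative to DMSO.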"}, "[5]": {"molecular_target": "mouse Cholecystokinin, CCK1 Receptor (CCKA), Cckar (gene 12425) (UniProt O08786)", "sequence (O08786 whole entry, looked up)": "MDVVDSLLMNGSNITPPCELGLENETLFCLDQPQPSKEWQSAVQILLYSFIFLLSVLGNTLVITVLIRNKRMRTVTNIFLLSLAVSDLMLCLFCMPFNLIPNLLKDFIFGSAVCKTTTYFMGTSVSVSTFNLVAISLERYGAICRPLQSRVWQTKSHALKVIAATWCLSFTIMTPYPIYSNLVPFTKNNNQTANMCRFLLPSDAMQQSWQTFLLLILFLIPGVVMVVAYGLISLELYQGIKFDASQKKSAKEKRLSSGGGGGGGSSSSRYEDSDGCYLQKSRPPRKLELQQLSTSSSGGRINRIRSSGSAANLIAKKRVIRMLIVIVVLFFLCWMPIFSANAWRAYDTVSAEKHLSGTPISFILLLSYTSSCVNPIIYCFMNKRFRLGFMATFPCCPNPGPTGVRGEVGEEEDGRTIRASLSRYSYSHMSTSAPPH", "test": "NVS_GPCR_mCCKAPeripheral: NovaScreen (NVS) G Protein-Coupled Receptor Assay for mouse Cholecystokinin, CCK1 Receptor (CCKA) (AID 2283285)", "how_it_was_run": "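Chemicals were first screened in duplicate at 25 uM, with those meeting threshold (e.g., 30% inhibition) retested in singleton concentration series to 50 uM maximum. Binding of radioligand to mouse pancreatic membranes was read after 2 h by filtration and scintillation counting.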"}, "[6]": {"molecular_target": "human Neonicotinoid receptor (NNR), CHRNA2 (gene 1135) (UniProt Q15822)", "sequence (Q15822 whole entry, looked up)": "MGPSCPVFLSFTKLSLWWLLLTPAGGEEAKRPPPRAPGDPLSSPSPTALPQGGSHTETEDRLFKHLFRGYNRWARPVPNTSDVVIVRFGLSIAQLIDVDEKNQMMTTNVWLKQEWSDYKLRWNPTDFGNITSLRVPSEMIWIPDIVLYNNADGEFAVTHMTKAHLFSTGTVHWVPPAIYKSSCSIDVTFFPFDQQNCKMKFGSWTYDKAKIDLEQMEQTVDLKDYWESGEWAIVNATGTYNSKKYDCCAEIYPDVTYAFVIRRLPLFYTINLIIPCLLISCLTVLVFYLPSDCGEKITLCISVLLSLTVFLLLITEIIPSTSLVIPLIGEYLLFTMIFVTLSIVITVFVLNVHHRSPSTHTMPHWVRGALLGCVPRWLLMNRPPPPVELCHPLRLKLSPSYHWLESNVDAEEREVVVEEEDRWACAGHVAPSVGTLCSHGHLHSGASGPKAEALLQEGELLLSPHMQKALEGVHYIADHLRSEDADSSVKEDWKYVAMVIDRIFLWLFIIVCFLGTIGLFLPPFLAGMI", "test": "NVS_LGIC_hNNR_NBungSens: NovaScreen (NVS) Ligand-Gated Ion Channel Assay for human Neonicotinoid receptor (NNR) (AID 2283313)", "how_it_was_run": "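Compounds first screened in duplicate at 25 uM, then actives re-tested in single-replicate dose series up to 50 uM. Binding measured as displacement of specific radioligand from neuroblastoma membrane receptors after 2 h, scintillation read on filters.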"}, "[7]": {"molecular_target": "Muscarinic acetylcholine receptor M2 (Homo sapiens) (UniProt P08172)", "sequence (P08172 whole entry, looked up)": "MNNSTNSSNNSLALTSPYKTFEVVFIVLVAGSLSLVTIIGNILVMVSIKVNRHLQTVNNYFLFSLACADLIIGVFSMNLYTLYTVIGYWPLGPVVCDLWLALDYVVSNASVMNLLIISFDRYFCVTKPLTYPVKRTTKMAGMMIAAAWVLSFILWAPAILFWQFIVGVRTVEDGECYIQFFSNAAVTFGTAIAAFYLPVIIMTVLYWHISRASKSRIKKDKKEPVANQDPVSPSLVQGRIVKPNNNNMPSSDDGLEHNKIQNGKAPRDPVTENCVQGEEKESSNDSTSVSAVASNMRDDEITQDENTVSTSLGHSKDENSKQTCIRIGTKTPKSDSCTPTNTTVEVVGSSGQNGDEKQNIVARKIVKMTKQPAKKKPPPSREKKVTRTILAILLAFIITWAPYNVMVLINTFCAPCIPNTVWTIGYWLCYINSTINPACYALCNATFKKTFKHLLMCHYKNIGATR", "test": "NVS_GPCR_hM2: NovaScreen (NVS) G Protein-Coupled Receptor Assay for human Muscarinic, M2 Receptor (AID 2283273)", "how_it_was_run": "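CHO-expressed human M2 receptor preparation, competitive displacement of a radioligand read by filter-based scintillation counting after 1 h. Single 25 uM duplicate screen, then concentration-response follow-up of actives; DMSO baseline.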"}, "[8]": {"molecular_target": "human Orphanin, Opioid Related Nociceptin Receptor 1 (ORL1), OPRL1 (gene 4987) (UniProt P41146)", "sequence (P41146 whole entry, looked up)": "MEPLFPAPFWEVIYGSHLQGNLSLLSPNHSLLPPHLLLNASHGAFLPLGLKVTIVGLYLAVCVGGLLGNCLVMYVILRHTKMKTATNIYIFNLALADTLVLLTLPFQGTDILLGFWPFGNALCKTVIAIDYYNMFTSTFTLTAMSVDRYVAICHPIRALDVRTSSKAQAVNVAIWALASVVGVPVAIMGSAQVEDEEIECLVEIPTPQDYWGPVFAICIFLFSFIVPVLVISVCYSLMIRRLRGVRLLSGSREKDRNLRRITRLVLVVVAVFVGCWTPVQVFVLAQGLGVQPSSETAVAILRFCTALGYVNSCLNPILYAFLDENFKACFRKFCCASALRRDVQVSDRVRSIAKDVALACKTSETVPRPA", "test": "NVS_GPCR_hORL1: NovaScreen (NVS) G Protein-Coupled Receptor Assay for human Orphanin, Opioid Related Nociceptin Receptor 1 (ORL1) (AID 2283283)", "how_it_was_run": "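Cell-free binding using HEK293-derived receptor protein: radioligand displacement measured by filter scintillation 1 hour after dosing. Primary testing at 25 uM in duplicate, followed by singleton concentration series up to 50 uM; DMSO served as negative control.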"}, "[9]": {"molecular_target": "human Opioid Receptor Mu (Opiate Mu), OPRM1 (gene 4988) (UniProt P35372)", "sequence (P35372 whole entry, looked up)": "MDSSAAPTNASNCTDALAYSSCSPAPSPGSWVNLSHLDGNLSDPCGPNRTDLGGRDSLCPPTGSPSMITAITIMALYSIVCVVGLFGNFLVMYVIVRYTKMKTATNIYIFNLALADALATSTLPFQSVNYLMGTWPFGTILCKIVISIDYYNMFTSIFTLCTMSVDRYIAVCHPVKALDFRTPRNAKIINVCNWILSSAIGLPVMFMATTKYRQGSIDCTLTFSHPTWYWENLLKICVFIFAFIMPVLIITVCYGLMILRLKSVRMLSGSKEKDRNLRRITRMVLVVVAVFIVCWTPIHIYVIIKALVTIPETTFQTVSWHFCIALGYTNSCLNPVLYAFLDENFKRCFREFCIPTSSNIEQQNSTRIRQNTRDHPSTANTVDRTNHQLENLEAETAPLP", "test": "NVS_GPCR_hOpiate_mu: NovaScreen (NVS) G Protein-Coupled Receptor Assay for human Opioid Receptor Mu (Opiate Mu) (AID 2283290);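 further: hits lower bound tracer signal versus DMSO meaning displacement of the ligand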", "how_it_was_run": "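Primary screen in duplicate at 25 uM, with actives followed in concentration series. CHO-derived receptor membranes, cell-free; bound radioligand read by scintillation counting after filtration at 2.5 h, decrease scored against DMSO.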"}, "[10]": {"tested_on": "5-hydroxytryptamine receptor 2C (pig)", "test": "NVS_GPCR_p5HT2C: NovaScreen (NVS) G Protein-Coupled Receptor Assay for pig Serotonin, 5-Hydroxytryptamine Receptor 2C (5HT2C) (AID 2283288)", "how_it_was_run": "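Radioligand displacement on membranes from pig choroid plexus, detected by filter scintillation counting after 1 h. Tested first at a single 25 uM in duplicate, then in concentration-response for actives; DMSO served as baseline.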"}, "[11]": {"molecular_target": "mouse Cholecystokinin, CCK2 Receptor (CCKB), Cckbr (gene 12426) (UniProt P56481)", "sequence (P56481 whole entry, looked up)": "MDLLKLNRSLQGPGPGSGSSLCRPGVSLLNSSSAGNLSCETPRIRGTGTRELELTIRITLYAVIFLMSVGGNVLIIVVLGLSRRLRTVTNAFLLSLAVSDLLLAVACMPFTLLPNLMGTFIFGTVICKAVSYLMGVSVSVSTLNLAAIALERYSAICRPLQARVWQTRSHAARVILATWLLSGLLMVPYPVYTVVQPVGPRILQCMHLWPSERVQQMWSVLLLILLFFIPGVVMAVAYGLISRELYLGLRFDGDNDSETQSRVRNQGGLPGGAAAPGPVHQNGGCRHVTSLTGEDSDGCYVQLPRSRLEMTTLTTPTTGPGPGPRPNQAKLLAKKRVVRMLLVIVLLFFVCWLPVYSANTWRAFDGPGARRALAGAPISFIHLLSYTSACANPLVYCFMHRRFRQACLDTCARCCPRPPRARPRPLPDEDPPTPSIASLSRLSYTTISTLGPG", "test": "NVS_GPCR_mCKKBCentral: NovaScreen (NVS) G Protein-Coupled Receptor Assay for mouse Cholecystokinin, CCK2 Receptor (CCKB) (AID 2283293)", "how_it_was_run": "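Mouse forebrain membrane preparation incubated 2 h with chemical and radioligand; bound radioactivity counted after filtration. Single-concentration duplicate screen at 25 uM, then concentration series to 50 uM max for hits, DMSO as baseline.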"}}, "note": "Records with an inconclusive call do not appear. Active and inactive are the calls of the source. How the source made its calls: active means hit-call score of the fitted dose curve at least 0.9, where 1 is the maximum; inconclusive means response in the unintended direction; inactive means score below 0.9."}
{"smiles": "CCOC(=O)CCN(SN(C)C(=O)Oc1cccc2c1OC(C)(C)C2)C(C)C", "values": [{"measurement": "outcome", "setting": "[1]", "value": "inactive"}]}
{"smiles": "COc1ccccc1N", "values": [{"measurement": "AC50", "setting": "[2]", "value": "25 µM (active)"}]}
{"smiles": "Brc1c(Br)c(Br)c(Oc2c(Br)c(Br)c(Br)c(Br)c2Br)c(Br)c1Br", "values": [{"measurement": "outcome", "setting": "[3]", "value": "inactive"}]}
{"smiles": "O=C(N[C@H]1CN2CCC1CC2)c1ccc2c(c1)OCCO2", "values": [{"measurement": "outcome", "setting": "[4]", "value": "inactive"}, {"measurement": "outcome", "setting": "[5]", "value": "inactive"}, {"measurement": "AC50", "setting": "[6]", "value": "12.1 µM (active)"}]}
{"smiles": "BrCCCCBr", "values": [{"measurement": "outcome", "setting": "[7]", "value": "inactive"}]}
{"smiles": "O=[N+]([O-])c1ccc(Nc2ccccc2)cc1", "values": [{"measurement": "AC50", "setting": "[3]", "value": "8.91 µM (active)"}]}
{"smiles": "OCCN(CCO)CCO", "values": [{"measurement": "outcome", "setting": "[7]", "value": "inactive"}]}
{"smiles": "c1ccc2sc(SNC3CCCCC3)nc2c1", "values": [{"measurement": "AC50", "setting": "[1]", "value": "0.0784 µM (active)"}, {"measurement": "AC50", "setting": "[4]", "value": "1.12 µM (active)"}]}
{"smiles": "Oc1ccc(Cc2ccc(O)cc2)cc1", "values": [{"measurement": "outcome", "setting": "[3]", "value": "inactive"}, {"measurement": "outcome", "setting": "[4]", "value": "inactive"}]}
{"smiles": "CC(C=O)Cc1ccc2c(c1)OCO2", "note": "(stereo not drawn)", "values": [{"measurement": "outcome", "setting": "[3]", "value": "inactive"}]}
{"smiles": "CCOP(=O)(OCC)OC(=CCl)c1ccc(Cl)cc1Cl", "values": [{"measurement": "AC50", "setting": "[4]", "value": "0.35 µM (active)"}]}
{"smiles": "N#CCCC(Br)(C#N)CBr", "note": "(stereo not drawn)", "values": [{"measurement": "AC50", "setting": "[3]", "value": "11 µM (active)"}, {"measurement": "AC50", "setting": "[4]", "value": "0.594 µM (active)"}, {"measurement": "AC50", "setting": "[8]", "value": "4.83 µM (active)"}, {"measurement": "AC50", "setting": "[9]", "value": "20.6 µM (active)"}]}
{"smiles": "CCCCCCCCCCCCN(C)C", "values": [{"measurement": "outcome", "setting": "[3]", "value": "inactive"}, {"measurement": "AC50", "setting": "[7]", "value": "22.6 µM (active)"}]}
{"smiles": "COC(=O)Nc1cccc(OC(=O)Nc2cccc(C)c2)c1", "values": [{"measurement": "AC50", "setting": "[10]", "value": "25 µM (active)"}]}
{"smiles": "Oc1c(Cl)cc(Cl)cc1Cl", "values": [{"measurement": "outcome", "setting": "[11]", "value": "inactive"}]}
{"smiles": "CCCCCCCCCCBr", "values": [{"measurement": "outcome", "setting": "[3]", "value": "inactive"}]}
{"smiles": "Oc1cc(Cl)c(Cl)cc1Cl", "values": [{"measurement": "AC50", "setting": "[10]", "value": "10.2 µM (active)"}]}
{"smiles": "N#Cc1ccccc1N", "values": [{"measurement": "outcome", "setting": "[3]", "value": "inactive"}]}
{"smiles": "CCOP(=O)(OCC)SCCSCC", "values": [{"measurement": "outcome", "setting": "[9]", "value": "inactive"}]}
{"smiles": "Cc1ccc(OP(=O)(Oc2ccc(C)cc2C)Oc2ccc(C)cc2C)c(C)c1", "values": [{"measurement": "AC50", "setting": "[3]", "value": "14.3 µM (active)"}, {"measurement": "AC50", "setting": "[1]", "value": "8.63 µM (active)"}]}
{"smiles": "CCOC(=O)C(SP(=S)(OC)OC)c1ccccc1", "note": "(stereo not drawn)", "values": [{"measurement": "outcome", "setting": "[1]", "value": "inactive"}]}
{"smiles": "Nc1ccc(N)cc1", "values": [{"measurement": "AC50", "setting": "[7]", "value": "9.36 µM (active)"}, {"measurement": "AC50", "setting": "[1]", "value": "5.13 µM (active)"}]}
{"smiles": "Oc1cccc(-c2ccccc2)c1", "values": [{"measurement": "outcome", "setting": "[4]", "value": "inactive"}]}
